NPC1 promoter act – activates the NPC1 promoter; Potency, µM (titrated, usually from 9.22 µM), without a hit: top-dose activation, hits mostly activators; actives 2.4% (n = 320,000); Huh7 NPC1 promoter luciferase reporter, 24 h; further: % of control where 0% means no effect; nearly all actives have a fitted effect of over 60% in size
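Quantitative HTS used a cell-based reporter: Huh7 cells stably bearing the NPC1 promoter upstream of luciferase were treated with compounds for 24 h, and promoter activation was read as luminescence.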
Rab9 promoter act – activates the Rab9 promoter; Huh7 Rab9 promoter-luciferase reporter, luminescence, 24 h; Potency, µM (doses to about 9.22 µM), for the others: top-dose activation, negative = inhibition, hits mostly activators; actives 2.8% (n = 320,000); AID 485297; further: % of control where 0% means no effect; nearly all actives have a fitted effect of over 60% in size
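Rab9 promoter-driven luciferase in stably transfected Huh7 cells; 1500 cells/well rested 2 h, exposed to compound in DMSO for 24 h at 37 °C, 5% CO2. Luminescence read 10 min after adding luciferase reagent at ambient temperature.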
SMN2 splice up – enhancers of SMN2 splice variant expression; AID 1458; actives 2.8% (n = 210,000); Potency, µM (doses to about 46.1 µM), for the others: at the highest dose activity change, positive = activation, most hits filed as activators; HEK293 SMN2-luciferase splicing reporter, luminescence, 30-36 h; further: % of control where 0% means no effect; nearly all actives have a fitted effect of over 55% in size
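HEK293 cells carry an SMN2 […]–luciferase reporter in which exon 7 inclusion puts luciferase in frame. Cells were plated 10-12 h before compound addition, then incubated 30-36 h at 37C. ONE-Glo luminescence was read; sodium butyrate at 4.5 mM final served as control.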
FLuc counter – inhibits or activates purified firefly luciferase, miR-21 counter-screen | P08659 | purified FLuc, Km substrates, luminescence inhibition | Potency, µM (doses to about 57.5 µM), without a hit: top-dose activity change, negative = inhibition, most hits filed as inhibitors | actives 6.9% (n = 360,000) | AID 588342;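 further: plate controls were vehicle for no effect and reference inhibitor for full effect; nearly all actives have a fitted effect of over 55% in size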
Target sequence (P08659 whole entry, looked up): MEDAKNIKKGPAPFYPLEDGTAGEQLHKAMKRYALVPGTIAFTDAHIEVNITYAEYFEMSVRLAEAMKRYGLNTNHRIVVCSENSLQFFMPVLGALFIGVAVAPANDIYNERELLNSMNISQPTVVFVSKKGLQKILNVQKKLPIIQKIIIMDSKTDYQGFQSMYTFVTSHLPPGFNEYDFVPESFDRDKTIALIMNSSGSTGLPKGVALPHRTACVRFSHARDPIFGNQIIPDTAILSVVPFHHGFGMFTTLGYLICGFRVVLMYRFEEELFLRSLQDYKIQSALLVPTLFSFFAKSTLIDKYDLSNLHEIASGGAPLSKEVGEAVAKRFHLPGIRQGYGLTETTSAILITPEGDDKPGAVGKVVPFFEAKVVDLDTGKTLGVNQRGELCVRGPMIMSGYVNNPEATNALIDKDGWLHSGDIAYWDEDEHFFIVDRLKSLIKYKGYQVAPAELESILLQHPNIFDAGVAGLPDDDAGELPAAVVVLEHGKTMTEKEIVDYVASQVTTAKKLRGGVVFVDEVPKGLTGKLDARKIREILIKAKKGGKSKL
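Biochemical qHTS of compounds, final roughly 60 µM downward over six points, against 10 nM purified firefly luciferase using Km concentrations of substrates (10 uM D-luciferin, 10 uM ATP) in Tris acetate pH 7.5 buffer; luminescence output.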
ELG1 genotoxic – inducers of genotoxicity in HEK293T ELG1-luciferase cells. HEK293T ELG1-luciferase reporter, luminescence, 16 h. Potency, µM (doses to about 46 µM), inactives show top-dose activity change, positive = activation, usual class: activators. actives 1.3% (n = 330,000). AID 504466; further: % of control where 0% means no effect; nearly all actives have a fitted effect of over 60% in size
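Screening used a luciferase reporter fused to human ELG1 in HEK293T cells. Luminescence was read on a CCD plate imager after 16 hr exposure and 30 min ONE-Glo incubation.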
Active calls of the source: *; ? = inconclusive; nt = no result shown; [ ] = another dose, or the depositor's remark. Only some compounds are listed: those with a hit (about 7.5% of all), similar ones and a draw of the others. The call rests on the fitted dose curve; in most records, active means well fitted curve in the direction sought with a large enough effect; inconclusive means small, poorly fitted or top-dose-only effect, or another doubt; inactive means no such curve, though single readings can be large; an effect the other way counts as inactive or inconclusive. Potency means the concentration at half of the fitted maximal effect.

SMILES	NPC1 promoter act	Rab9 promoter act	SMN2 splice up	FLuc counter	ELG1 genotoxic
CSc1ccccc1NC(=O)Nc1cccc(F)c1	16%	?	nt	21µM*	1%
Cc1ccc2oc(C(=O)N3CCN(c4cccc(C)n4)CC3)c(C)c2c1	6%	21%	nt	?	10%
Cc1ccc(S(=O)(=O)N2CCN(C(C(=O)Nc3ccc(F)cc3)c3ccccc3)CC2)cc1 (stereo not given)	-3%	0%	-12%	4%	2%
O=C(N/N=C/c1cccc2ccccc12)c1cccnc1	2%	1%	nt	15µM*	6%
COc1ccccc1-n1cnnc1SCc1csc(-c2ccccc2)n1	0%	-3%	-8%	-6%	-10%
CNS(=O)(=O)c1ccc2nc(NC(=O)c3ccc(N4C(=O)CCC4=O)cc3)sc2c1	0%	10%	22%	?	-1%
CC(C)(C)c1ccc(Oc2ccc(NC(=O)c3ccccc3C(=O)O)cn2)cc1	-1%	-1%	nt	19µM*	-6%
C=CCNC(=S)N1CCN(C2CCCCC2)CC1	0%	2%	nt	7%	-1%
O=C(CS(=O)(=O)c1ccccc1)N(CCCN1CCOCC1)c1nc2c(F)cccc2s1	17%	21%	nt	?	15%
O=C(CSc1ncccc1C(=O)O)c1ccccc1F	10%	20%	9%	?	3%
Cc1cc(C(=O)COC(=O)c2ccc(O)cc2O)c(C)n1-c1ccccc1	?	?	nt	2.1µM*	?
Cc1ccc(/C=N/NC(=O)c2csc(C)c2)o1	23%	10%	11%	15µM*	8%
CCCN1C(=O)c2cc(C(=O)O)ccc2C1O (stereo not given)	2%	-5%	8%	0%	0%
O=C(Nc1ccc(Oc2cccc(C(F)(F)F)c2)nc1)c1ccccc1	-8%	-23%	nt	0%	-10%
CC(=O)c1ccc(-c2cccc(-c3nc4ccccn4c3NC3CCCCC3)c2)cc1	0%	-4%	nt	-4%	-11%
O=C(COc1ccc(CO)cc1Cl)Nc1ccc(F)cc1	2µM*	1.1µM*	-8%	0.85µM*	0.37µM*
COC(=O)c1sccc1NC(=O)Nc1ccc(C(C)=O)cc1	0%	10%	nt	2.1µM*	18µM*
CCC(=O)c1ccc(OCC(=O)Nc2ccc3c(c2)OCCO3)cc1	nt	nt	nt	nt	14%
O=[N+]([O-])c1ccc(-c2nc(-c3ccncc3)no2)cc1	?	?	nt	?	12%
CCCCOC(=O)n1c(SCC(=O)N(C)C)nc2ccccc21	19%	?	5%	-16%	7%
COc1ccc(C(=O)Nc2c(N)nc(SCC(=O)Nc3ccc(NC(C)=O)cc3)[nH]c2=O)cc1	1%	14%	nt	-8%	7%
CC(=O)Nc1ccc(N=Nc2ccc(O)cc2)cc1	?	3.5µM*	-1%[1.84 µM]	11µM*	?
CCC(=O)Nc1cccc(-c2cn3cccc(C)c3n2)c1	?	?	nt	7.6µM*	12%
O=C(NC(=S)Nc1ccc2c(c1)OCCO2)c1cccc(Br)c1	3.2µM*	3.2µM*	13µM*	11µM*	?
Fc1ccc(NC(=S)Nc2cccnc2)cc1	-2%	-2%	-9%	3%	-8%
SMILES	NPC1 promoter act	Rab9 promoter act	SMN2 splice up	FLuc counter	ELG1 genotoxic
O=C(C=C=Nc1ccccc1)C(=O)N=C=Cc1ccccc1	-13%	-36%	nt	4.8µM*	?
O=c1cc(COc2ccc(Cl)c(Cl)c2)nc2sccn12	?	3.2µM*	nt	-4%	13%
CC(C)(C)c1ccc(NC(=O)CCNC(=O)c2ccco2)cc1	2%	0%	nt	?	6%
O=C(Nc1ccc2oc(-c3ccncc3)nc2c1)c1ccc2c(c1)OCCO2	3%	2%	nt	1.7µM*	6%
N#Cc1ccccc1S(=O)(=O)N1CCN(CC(O)COc2ccccc2F)CC1 (stereo not given)	-1%	-7%	nt	1%	-1%
COc1ccc(-c2csc(NC(=O)Cc3cc(OC)c(OC)c(OC)c3)n2)cc1OC	-5%	-1%	nt	-1%	-19%
O=C(COc1ccc(Cl)cc1Cl)Nc1cccc2cccnc12	nt	nt	-3%	-2%	nt
COc1ccccc1C(=O)COC(=O)c1ccc(N(C)C)cc1	3.2µM*	3.5µM*	22µM*	5.4µM*	?
CC(=O)c1cccc(NC(=O)CSc2ccc(-c3ccco3)nn2)c1	12%	15%	nt	24µM*	-13%
COc1ccc(OC)c(CNC(=O)c2nn(C)c3c2CS(=O)(=O)c2ccccc2-3)c1	-1%	-2%	nt	0%	-5%
COc1ccc(/C=N/NC(=O)Nc2cccc3nsnc23)c(OC)c1	-3%	-2%	-3%	-1%	0%
O=C(NC1CC1)c1sc2cc(Cl)ccc2c1Cl	?	?	nt	6.7µM*	?
CC1CCc2[nH]c3ccc(C(=O)NCC4CCCO4)cc3c2C1 (stereo not given)	23%	?	nt	9.5µM*	8%
O=C(CSc1nnc(SCc2ccccc2)s1)N/N=C/C=C/c1ccccc1[N+](=O)[O-]	-6%	-3%	7%	24µM*	0%
N#Cc1c(/N=C/c2cc3ccccc3s2)sc2c1CCC2	1.4µM*	1.4µM*	10µM*	?	?
CCCCCc1ccc(-c2ccc(=O)[nH]n2)cc1	9%	3%	-9%	19µM*	19%
O=C(NCCNC(=O)c1ccc(-c2ccc(Cl)c(Cl)c2)o1)c1cnccn1	8%	2%	nt	15µM*	-4%
Oc1ccc(-c2nc3ccccn3c2Nc2ccc3c(c2)OCCO3)cc1	nt	nt	41%	19µM*	nt
CCN1CCN(Cc2c(O)ccc3c2O/C(=C\c2ccccc2)C3=O)CC1	-3%	-3%	4%	-1%	-6%
Cn1ccnc1SCC(=O)Nc1ccc2ccccc2c1	1.3µM*	1.6µM*	6.3µM*	5.4µM*	1.3µM*
Cc1cc(NS(=O)(=O)c2ccc(Nc3nc(-c4ccc(O)cc4)cs3)cc2)no1	-20%	-9%	12%	24µM*	0%
Cc1nnc(SCC(=O)c2ccc(Cl)cc2)n(N)c1=O	0.79µM*	1µM*	5µM*	2%	16%
O=C(CCCn1c(=O)c2cccn2c2ccccc21)Nc1cccc(Cl)c1	nt	nt	nt	12µM*	nt
COc1cc(SC)ccc1C(=O)Nc1ccc2ncccc2c1	1.3µM*	0.45µM*	nt	0.76µM*	?
N/C(=N\OC(=O)c1cccs1)c1cccnc1	1%	0%	nt	8.5µM*	?
O=C(COC(=O)c1ccccn1)NC12CC3CC(CC(C3)C1)C2	0%	-6%	14%	21µM*	-3%
CS(=O)(=O)c1ccc2nc(NC(=O)CCNC(=O)c3ccccc3Cl)sc2c1	1%	17%	nt	nt	4%
